This is an account of results in PubChem BioAssay.

Test [1] can be described thus: Wnt pathway potentiators raising nuclear beta-catenin – imaging, WNT3A-conditioned medium, mouse C2C12, NPC library, primary screen (AID 1117326). As to conditions: stronger effect = higher value.
A short description of test [2]: stimulators of insulin release from INS-1E, primary screen, cell-based, 5 mM glucose, NPC library (AID 1117329;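 active = compound raises insulin release from rat beta cells at 5 mM glucose, no numeric limit stated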). The settings on record: rat INS-1E insulin secretion, at 10 µM, stronger effect = higher value.
A short description of test [3]: GLP1 release stimulators, primary, NCI-H716, NPC library (AID 1117341;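 active = compound raises GLP1 secretion from the human gut endocrine cells, with no numeric limit stated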). The settings on record: NCI-H716 cells, at 10 µM, stronger effect = higher value.
A short description of test [4]: growth inhibition of GSK3B-pretreated HCT116 cells – cell-based, CellTiter-Glo, 0.2 to 20 µM (AID 1117336;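 active = compounds lowering colon cancer cell viability after pretreatment blocking the GSK3B kinase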). The settings on record: HCT116 viability after GSK3B inhibitor, at 20 µM, stronger effect = higher value. Background: In ATP-based viability assays light output follows the ATP content of the culture.
A short description of test [5]: inhibition of endothelial tube formation, primary screen, imaging, VEGF stimulated, CD31 staining, tube area, NPC library (AID 1117340;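 active = compound that reduces growth-factor-driven endothelial tube area in a mixed cell culture, no cutoff stated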). The settings on record: VEGF-stimulated ADSC/ECFC co-culture, at 10 µM, stronger effect = higher value.
Test [6] in a line: HCT116 colon cancer cell growth inhibition, primary screen, CellTiter-Glo luminescence, NPC library (AID 1117342;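 active = compounds that lower survival of HCT116 colon cancer cells in the luminescence readout, no numeric limit stated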). As to conditions: at 20 µM (top of the series).
A short description of test [7]: reduced SW480 viability measured with CellTiter-Glo, NPC library, primary (AID 1117343;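 active = compounds that lower viability of the colon cancer cells in the luminescence readout, with no numeric limit stated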). The settings on record: CellTiter-Glo luminescence; at 20 µM (top of the series).
A short description of test [8]: NPC library primary testing for decreased DLD-1 cell viability via CellTiter-Glo (AID 1117346;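 active = compounds that lower survival of DLD-1 colon cancer cells in the luminescence readout, no cutoff given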). The settings on record: DLD-1 viability, CellTiter-Glo luminescence; at 20 µM (top of the series).
Test [9] can be described thus: viability loss with induced miR-34 in A549 – imaging, A549 dox-inducible miR-34, nuclei and caspase counts, primary screen (AID 1347080;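 active = compounds whose cell count with miR-34 switched on is under 0.7 times the count with it off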). As to conditions: A549 miR-34 inducible, Hoechst nuclei count, 48 h.
Test [10] can be described thus: compounds altering viability of human ES cells (AID 493140; call rule not given here;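 note: cells exposed to compounds for four days before counting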). The settings on record: human embryonic stem cell survival screen; stronger effect = higher value.
Test [11] is described as follows: P. berghei load reduction in hepatocytes – cell-based, HepG2, luciferase luminescence, HepG2 viability, primary screen (AID 624349; in the data active = parasite load remaining mostly below about 12%, no sharp cut-off; inactive = mostly above about 10%;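 note: 100% = mean of DMSO negative control wells on the same plate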). As to conditions: P. berghei liver stage in HepG2, luciferase luminescence, concentration not given here; parasite load remaining: stronger effect = lower value; viability: measured here: HepG2 viability without parasites.
The nature of test [12]: MELAS cybrid and Rieske KO viability enhancers – cell-based, MELAS cybrids, Rieske KO mouse fibroblasts, CellTiter-Glo, primary screen (AID 1508586;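 active = mean z-score across replicates of 1.96 or higher in either the MELAS or the Rieske mutant cell line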;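 note: z relative to plate mean and SD of compound and empty wells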). As to conditions: low glucose.
Test [13] has as its target NAD(+) hydrolase SARM1 (Homo sapiens) (UniProt Q6SZW1). Description: blocking NAD cleavage by SARM1 SAM-TIR – cell lysate, NAD-Glo luminescence (AID 1508614;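 active = compound whose remaining NAD level is above about 45 nM, limit read from the data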;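 note: higher remaining NAD means stronger inhibition of SARM1 NADase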). The settings on record: SAM-TIR HEK293T lysate NADase, at 1 µM, stronger effect = higher value.
The target of test [14] is 6-phosphogluconate dehydrogenase, decarboxylating (Homo sapiens) (UniProt P52209). The test is described as follows: inhibition of human phosphogluconate dehydrogenase – biochemical, recombinant enzyme, NADPH absorbance, primary screen (AID 1159550;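 active = at least 20% inhibition of 6-phosphogluconate dehydrogenase activity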). The settings on record: recombinant 6PGD, NADPH absorbance 341 nm; at 10 µM; stronger effect = higher value.
Sequence of 6-phosphogluconate dehydrogenase, decarboxylating (Homo sapiens) (P52209 whole entry, looked up): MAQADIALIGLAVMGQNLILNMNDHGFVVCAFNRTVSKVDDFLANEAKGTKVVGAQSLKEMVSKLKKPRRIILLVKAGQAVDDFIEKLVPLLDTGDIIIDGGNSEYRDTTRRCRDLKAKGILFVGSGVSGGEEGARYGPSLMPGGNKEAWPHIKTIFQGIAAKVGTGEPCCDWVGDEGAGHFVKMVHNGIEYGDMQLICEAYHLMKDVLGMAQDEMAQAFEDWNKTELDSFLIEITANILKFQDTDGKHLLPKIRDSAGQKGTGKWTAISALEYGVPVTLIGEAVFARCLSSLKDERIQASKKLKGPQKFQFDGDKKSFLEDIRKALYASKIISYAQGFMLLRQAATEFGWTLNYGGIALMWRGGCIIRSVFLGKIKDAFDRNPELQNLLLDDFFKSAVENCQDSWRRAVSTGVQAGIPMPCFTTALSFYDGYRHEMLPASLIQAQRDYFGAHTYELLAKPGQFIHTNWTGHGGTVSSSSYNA
[15] abbreviates: measured here: relative caspase fold change +Dox/-Dox.
The mark [16] stands for this setting: measured here: total cells with miR-34 induction, stronger effect = lower value.
Setting [17] is: measured here: total cells without miR-34 induction.
[18] abbreviates: MELAS cybrid survival, CellTiter-Glo 48 h, stronger effect = higher value.
[19] abbreviates: Rieske KO mouse fibroblast survival, CellTiter-Glo 72 h.

Each structure is given as a SMILES string. “And” between values parts separate entries of the source, which are not always exact repeats. Equal values may be shown once. The source made the active and inactive calls. Cut-off read from the data, not from the text of the source, unless noted: active = nuclear beta-catenin stimulation mostly above about 4.2% (no sharp cut-off); inactive = mostly below about 10%.

Sequence of NAD(+) hydrolase SARM1 (Homo sapiens) (Q6SZW1 whole entry, looked up): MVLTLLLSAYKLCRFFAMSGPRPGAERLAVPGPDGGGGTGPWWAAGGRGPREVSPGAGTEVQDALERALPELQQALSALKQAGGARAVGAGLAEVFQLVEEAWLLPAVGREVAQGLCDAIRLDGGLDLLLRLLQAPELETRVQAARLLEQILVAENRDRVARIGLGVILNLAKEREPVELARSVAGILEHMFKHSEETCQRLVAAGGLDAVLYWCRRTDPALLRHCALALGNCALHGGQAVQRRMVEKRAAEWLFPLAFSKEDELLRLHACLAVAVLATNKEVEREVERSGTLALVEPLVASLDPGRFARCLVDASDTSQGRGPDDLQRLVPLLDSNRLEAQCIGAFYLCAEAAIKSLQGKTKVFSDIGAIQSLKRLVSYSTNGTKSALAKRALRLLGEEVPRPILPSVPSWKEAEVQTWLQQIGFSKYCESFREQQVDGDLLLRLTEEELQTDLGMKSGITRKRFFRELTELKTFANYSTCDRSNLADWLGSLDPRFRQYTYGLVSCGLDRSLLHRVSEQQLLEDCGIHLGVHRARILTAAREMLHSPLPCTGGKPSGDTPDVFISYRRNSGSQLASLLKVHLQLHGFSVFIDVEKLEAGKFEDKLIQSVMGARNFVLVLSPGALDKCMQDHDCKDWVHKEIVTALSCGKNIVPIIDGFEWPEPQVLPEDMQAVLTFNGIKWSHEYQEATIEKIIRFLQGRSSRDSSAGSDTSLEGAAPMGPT

Regarding `O=C(NC(=O)c1c(F)cccc1F)Nc1ccc(Cl)c(Oc2ncc(C(F)(F)F)cc2Cl)c1`, the nuclear beta-catenin stimulation in test [1] (at 10 µM) was 1.2% (inactive); in test [1] (stimulation, at 2 µM), -0.3%. In [2], the insulin secretion stimulation was 0.25% (inactive). Besides, in [3], the GLP1 secretion stimulation was -8.7% (inactive).
The matching figures for `CCOC(=O)C=C(C)C=CC[C@@H](C)CCCC(C)C`: 0.8% (inactive), -0.1%, 1.05% (inactive) and -6.5% (inactive).
`COC(=O)[C@@H](N)CCCN/C(N)=N/[N+](=O)[O-]`: the nuclear beta-catenin stimulation in test [1] (at 10 µM) is -0.9% (inactive); in test [1] (stimulation, at 2 µM), -2.6%. Moreover, the insulin secretion stimulation in [2] is 0.95% (inactive). Also, the viability decrease in test [4] is 23.3% (inactive). The tube area decrease in [5] was -8.8% (inactive). In [3], the GLP1 secretion stimulation was 0.9% (inactive). In addition, in test [6], the inhibition of viability is 1.7% (inactive). The viability decrease (inhibition) is -10.3% (inactive) in test [7] and -0.3% (inactive) in test [8]. Besides, the fold change was 0.947 (inactive) in [9] (stronger effect = lower value, cell number ratio, induced over uninduced) and 0.639 in test [9] (setting [15]). Besides, the cell count in test [9] (setting [16]) came to 5570; in test [9] (setting [17]), 5890.
For orientation: viability means a read-out of living cells in per cent, often relative to untreated cells. For `CC(=O)OCC1=C(C(=O)O)N2C(=O)[C@@H](N)[C@H]2SC1`, the survival in test [10] was 9.33 (inactive). Besides, the parasite load remaining in [11] was 107% (inactive) and 94.3% (inactive). In test [11], the viability was 91.6% and 74.9%. The nuclear beta-catenin stimulation in [1] (at 10 µM) is -0.8% (inactive); in test [1] (stimulation, at 2 µM) it was 0.2%. For the same molecule, the insulin secretion stimulation in [2] was -2.9% (inactive). Also, the viability decrease in [4] was 27.2% (inactive). Further, the tube area decrease in test [5] was 10.2% (inactive). Besides, the GLP1 secretion stimulation in test [3] is 1.9% (inactive). Further, the inhibition of viability in [6] is -5.2% (inactive). Also, the viability decrease (inhibition) was 82.6% (active) in test [7] and 29.3% (inactive) in [8]. Moreover, the fold change in test [9] (stronger effect = lower value) is 0.918 (inactive); in test [9] (setting [15]), 1.55. For the same molecule, the cell count in test [9] (setting [16]) was determined as 8570; in [9] (setting [17]), 9340. For the same molecule, the z-score is 0.366 (inactive) in test [12] (setting [18]) and -0.158 in [12] (setting [19]).
For the molecule `CC(C)(C)CC(C)(C)c1ccc(O)cc1`, the nuclear beta-catenin stimulation in test [1] (at 10 µM) was -1.8% (inactive); in test [1] (stimulation, at 2 µM) it was -0.9%. Also, the insulin secretion stimulation in [2] was 4% (inactive). Further, the viability decrease in test [4] was 84.6% (active). Also, the tube area decrease in test [5] is 66.9% (active). Besides, the GLP1 secretion stimulation in [3] was 28.5% (active). The inhibition of viability in [6] was 74.8% (active). Besides, the viability decrease (inhibition) in test [7] is 142% (active); in [8], 104% (active). Moreover, the remaining NAD in test [13] was 10 nM (inactive).
As for `O=C(NCNC(=O)NC1C(=O)NC(=O)N1CO)NC1C(=O)NC(=O)N1CO` (stereo not given), in test [10], the survival was 33.2 (inactive). Also, in [11], the parasite load remaining is 92.1% (inactive). The molecule also showed a viability in [11] of 79.2%. Moreover, the nuclear beta-catenin stimulation in test [1] (at 10 µM) was -1.7% (inactive); in test [1] (stimulation, at 2 µM), 0.2%. Besides, in test [2], the insulin secretion stimulation was 1.2% (inactive). Besides, the viability decrease in test [4] was -3.4% (inactive). Further, in [5], the tube area decrease was -8.4% (inactive). In addition, the GLP1 secretion stimulation in test [3] was -0.8% (inactive). For the same molecule, the inhibition of viability in test [6] was -1.8% (inactive). In addition, the viability decrease (inhibition) in [7] is 3.1% (inactive); in [8], 8.4% (inactive). The fold change in test [9] (stronger effect = lower value) was 0.914 (inactive); in test [9] (setting [15]), 0.72. Also, the values for the cell count in test [9] (setting [16]) and in test [9] (setting [17]) were 9340 and 10200, respectively. For the same molecule, the values for the z-score in [12] (setting [18]) and in test [12] (setting [19]) were 0.818 (inactive) and 0.0717, respectively.
The term inhibition denotes the drop in the measured response relative to a control, in per cent. As for `COc1c2c(cc3c1OCO3)[C@]13C=C[C@H](OC)C[C@H]1N(C2)C[C@@H]3O`, the inhibition in [14] is -2.74% (inactive).
With `Fc1cc(Br)ccc1CBr`, the nuclear beta-catenin stimulation is -0.7% (inactive) in [1] (at 10 µM) and 13% in test [1] (stimulation, at 2 µM). In addition, the viability decrease in test [4] is 3.1% (inactive). Moreover, the tube area decrease in test [5] is -4.2% (inactive). In addition, the inhibition of viability in test [6] was -1.5% (inactive). For the same molecule, the viability decrease (inhibition) in test [7] was 5.9% (inactive); in test [8], 9.1% (inactive).
